Laboratory results: the supplement of paper PMC3334620
The full ranking holds about 33,000 sequences; the median of “E-score (-0.5 to 0.5)” is about -0.016, and the highest 2% start at about 0.31. Only a selection was taken, and the highest values are over-represented in it overall.

target: Cst6 (UniProt P40535); experiment: PBM E-score (8-mer binding enrichment) (E-score (-0.5 to 0.5)); higher = stronger / more preferred TF binding; settings: protein concentration: 200 nM; construct: GST-DNA-binding domain
Sequence of UniProt P40535 (P40535 whole entry, the tested form may be a part): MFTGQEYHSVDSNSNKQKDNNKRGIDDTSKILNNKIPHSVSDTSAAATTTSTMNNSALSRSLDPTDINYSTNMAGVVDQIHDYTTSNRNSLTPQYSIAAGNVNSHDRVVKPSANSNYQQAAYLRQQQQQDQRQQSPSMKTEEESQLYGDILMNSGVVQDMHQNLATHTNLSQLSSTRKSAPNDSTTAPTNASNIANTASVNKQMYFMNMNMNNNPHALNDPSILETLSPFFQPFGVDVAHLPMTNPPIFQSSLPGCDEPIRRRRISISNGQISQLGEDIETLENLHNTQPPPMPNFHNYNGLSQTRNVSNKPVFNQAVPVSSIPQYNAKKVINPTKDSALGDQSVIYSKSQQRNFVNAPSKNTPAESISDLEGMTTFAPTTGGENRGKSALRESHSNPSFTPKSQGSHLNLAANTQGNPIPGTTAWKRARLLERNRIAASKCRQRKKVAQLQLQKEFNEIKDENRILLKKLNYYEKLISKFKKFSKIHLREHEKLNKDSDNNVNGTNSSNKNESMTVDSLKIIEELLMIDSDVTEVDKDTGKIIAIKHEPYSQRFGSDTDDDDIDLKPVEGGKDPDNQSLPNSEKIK
Protocol: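 Universal 'all 10-mer' protein binding microarrays (Agilent AMADID 015681) probed with GST-tagged S. cerevisiae TFs (full-length or DBD) made by in vitro transcription/translation (PURExpress), about 100-200 nM. Bound TF was detected with fluorescent anti-GST. Each ungapped 8-mer (which stands for itself and its reverse complement) is scored by the PBM enrichment score (E-score), a modified Wilcoxon-Mann-Whitney statistic from -0.5 to +0.5, computed with the Universal PBM Analysis Suite. Scale: above 0.35 generally sequence-specific binding.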

Compared with ACTGCGTC, CACTTGGC is lower in “PBM E-score” value: 0.147 for the first, -0.08 for the second.

First: GTGCTTAA
Second: ATCGCAGG
The “PBM E-score” value of the first is higher: 0.0338 for the first, -0.199 for the second.

First: GCATTGTA
Second: GGGCTGTA
The “PBM E-score” value of the first is higher: 0.047 for the first, -0.256 for the second.

First: GCAACCCA
Second: ATTTTCTG
The “PBM E-score” value of the first is lower: -0.0438 for the first, 0.115 for the second.

First: CCTCGAAA
Second: CATCACTA
The “PBM E-score” value of the first is lower: 0.0797 for the first, 0.353 for the second.

First: GGTCACTA
Second: AATCACTA
The “PBM E-score” value of the first is lower: 0.0296 for the first, 0.159 for the second.

Going from AGTCACTC to CGTCACTC, the “PBM E-score” value rises from -0.033 to 0.445.

Going from AGTCACTA to CCTCACTC, the “PBM E-score” value falls from 0.209 to 0.0262.

First: GATCACTA
Second: CGTCACTA
The “PBM E-score” value of the first is lower: 0.0963 for the first, 0.459 for the second.

Going from GTTTGGTA to CAAAAATG, the “PBM E-score” value falls from 0.213 to 0.133.

Compared with ACTGTGGG, GATACCGC is lower in “PBM E-score” value: -0.0161 for the first, -0.0789 for the second.

First: AGGGACAT
Second: CGACGGGC
The “PBM E-score” value of the first is lower: -0.181 for the first, 0.0567 for the second.

First: CCATTACC
Second: AGGAGACA
The “PBM E-score” value of the first is higher: -0.00808 for the first, -0.0509 for the second.

Going from ATCAAGTC to TGAGGTAA, the “PBM E-score” value rises from 0.0221 to 0.414.

Going from AGAGGTAA to GGAGGTAA, the “PBM E-score” value rises from -0.119 to -0.0533.

Compared with ATAGCTGA, CATTCCAG is higher in “PBM E-score” value: -0.204 for the first, -0.0492 for the second.

Compared with AGAGGGTG, ATGCCGCA is higher in “PBM E-score” value: -0.204 for the first, 0.353 for the second.

Compared with GGGCCGCA, GAGCCGCA is higher in “PBM E-score” value: -0.0641 for the first, 0.28 for the second.

Going from GTGCCGCA to CTGCCGCA, the “PBM E-score” value falls from 0.362 to 0.0518.

First: ATGCCGCG
Second: TAACTACA
The “PBM E-score” value of the first is higher: 0.233 for the first, 0.0421 for the second.

First: AGAGTTTA
Second: CCACACTA
The “PBM E-score” value of the first is higher: 0.176 for the first, 0.149 for the second.

Compared with TACCTAAA, CGTGTGGA is lower in “PBM E-score” value: 0.14 for the first, -0.153 for the second.

Going from AAAGGGGC to AACGGCAT, the “PBM E-score” value rises from -0.196 to 0.346.

Compared with CACGGCAC, AACGGCAC is lower in “PBM E-score” value: 0.356 for the first, 0.343 for the second.

Going from AACGGCAG to AACGGCAA, the “PBM E-score” value rises from 0.134 to 0.251.

First: CACGGCAA
Second: ATCGGCAT
The “PBM E-score” value of the first is higher: 0.302 for the first, 0.23 for the second.

Compared with GACGGCAC, CACGGCAG is lower in “PBM E-score” value: 0.23 for the first, 0.142 for the second.

Compared with CTCTGAAA, AAGGATGA is higher in “PBM E-score” value: -0.0419 for the first, 0.0593 for the second.

First: CATGCAAA
Second: CGCCGTGC
The “PBM E-score” value of the first is lower: 0.142 for the first, 0.344 for the second.

Going from CGCGCCGC to AGCGCCGC, the “PBM E-score” value falls from 0.326 to 0.309.

Going from AGCCGCGC to AGCGCCGA, the “PBM E-score” value falls from 0.18 to 0.00204.

First: CGCCGCGA
Second: AGCGCCGG
The “PBM E-score” value of the first is higher: 0.241 for the first, -0.102 for the second.

First: CCCGCCGC
Second: CGCGCCGA
The “PBM E-score” value of the first is lower: 0.126 for the first, 0.137 for the second.

First: CGCCGTGA
Second: AGCCGTGC
The “PBM E-score” value of the first is lower: 0.221 for the first, 0.24 for the second.

Going from CGCCGCGC to ATTATGCG, the “PBM E-score” value falls from 0.357 to 0.217.

Compared with ACGAGTTA, CTTCTTCC is lower in “PBM E-score” value: 0.0712 for the first, -0.212 for the second.

Compared with ACCTAGTA, AACTCTGT is higher in “PBM E-score” value: -0.284 for the first, 0.0458 for the second.

Going from ATCTATCA to ACCCACGT, the “PBM E-score” value falls from 0.128 to 0.0287.

First: ACCAACTC
Second: CATTTCCA
The “PBM E-score” value of the first is lower: -0.0108 for the first, 0.143 for the second.

Compared with CTTTAGGA, ACCTCTCA is lower in “PBM E-score” value: -0.0677 for the first, -0.0889 for the second.

Compared with CTACATAA, TGACATAA is higher in “PBM E-score” value: -0.0447 for the first, 0.477 for the second.

Going from AGACATAA to GGACATAA, the “PBM E-score” value rises from 0.0351 to 0.0407.

First: TTACATAA
Second: GTACATAA
The “PBM E-score” value of the first is higher: 0.433 for the first, 0.085 for the second.

Going from ACTACCTA to AGTGGAGC, the “PBM E-score” value falls from 0.0222 to -0.165.

Compared with AGGTGACG, AGGTGACC is lower in “PBM E-score” value: 0.452 for the first, 0.046 for the second.

First: CGGTGACC
Second: AGGTGACA
The “PBM E-score” value of the first is lower: 0.115 for the first, 0.278 for the second.

First: CGGTGACG
Second: AGTTGACG
The “PBM E-score” value of the first is higher: 0.476 for the first, 0.324 for the second.

First: ATGTGACA
Second: CGGTGACA
The “PBM E-score” value of the first is lower: 0.151 for the first, 0.266 for the second.

Compared with ATGTGACC, AGTTGACA is higher in “PBM E-score” value: 0.0452 for the first, 0.191 for the second.

Going from AGTTGACC to ATGTGACG, the “PBM E-score” value rises from -0.114 to 0.433.

Going from CCCAGGGA to CTGGAGCA, the “PBM E-score” value rises from -0.37 to -0.0734.

Going from CAGCCTTA to AAGCTAAG, the “PBM E-score” value rises from -0.254 to -0.252.

Compared with AAAGCTTC, CTACTTAC is higher in “PBM E-score” value: -0.172 for the first, 0.127 for the second.

Going from AGGCTAAC to CAAACCTG, the “PBM E-score” value rises from -0.114 to 0.0584.

Compared with CATAATTA, CCTAATTA is lower in “PBM E-score” value: 0.304 for the first, -0.00674 for the second.

Compared with GATAATAA, AATAATTG is higher in “PBM E-score” value: 0.098 for the first, 0.121 for the second.

Compared with GCTAATTA, AATAATTA is higher in “PBM E-score” value: 0.166 for the first, 0.325 for the second.

First: AATAATTC
Second: ACTAATTA
The “PBM E-score” value of the first is lower: 0.205 for the first, 0.351 for the second.

Compared with GATAATTA, CAGGGCGA is lower in “PBM E-score” value: 0.322 for the first, -0.00562 for the second.

Going from CTCTCGCC to AATGGTGA, the “PBM E-score” value rises from -0.249 to 0.184.

Going from TCGGCTCA to AGTGACTC, the “PBM E-score” value rises from -0.0753 to 0.0809.

Going from CGTGACGC to CGTGACGA, the “PBM E-score” value falls from 0.436 to 0.386.

Compared with CTTGACGC, CGTGACAA is lower in “PBM E-score” value: 0.214 for the first, 0.108 for the second.

Compared with AGTGACGC, CGTGACCA is lower in “PBM E-score” value: 0.438 for the first, -0.0809 for the second.

First: CCTGACGC
Second: AGTGACCC
The “PBM E-score” value of the first is higher: -0.0402 for the first, -0.164 for the second.

Going from GCGTTAAA to AGGGTAGC, the “PBM E-score” value falls from -0.0116 to -0.17.

Going from GTGCTATA to ACTCATTC, the “PBM E-score” value rises from 0.0846 to 0.103.

First: CTCCGATA
Second: GGGATTTA
The “PBM E-score” value of the first is lower: -0.203 for the first, 0.00892 for the second.

Going from GGGCCTGA to TCACCAAA, the “PBM E-score” value rises from -0.239 to 0.326.

Compared with GCACCAAA, ACACCAAA is higher in “PBM E-score” value: 0.0915 for the first, 0.212 for the second.

Going from CGCCTTAC to GAAGTGGA, the “PBM E-score” value falls from 0.163 to -0.16.

First: GTCATACA
Second: GGCATACA
The “PBM E-score” value of the first is higher: 0.317 for the first, -0.102 for the second.

First: GTCATAGA
Second: CTCATAGA
The “PBM E-score” value of the first is higher: 0.411 for the first, 0.0631 for the second.

First: CTCATATA
Second: GTCATATA
The “PBM E-score” value of the first is lower: -0.0189 for the first, 0.377 for the second.

Compared with CTCATACA, GTCATAAA is higher in “PBM E-score” value: 0.116 for the first, 0.331 for the second.

Compared with ATCATAAA, ATCATAGA is higher in “PBM E-score” value: 0.195 for the first, 0.246 for the second.

First: ATCATATA
Second: TTCATAAA
The “PBM E-score” value of the first is higher: 0.299 for the first, 0.212 for the second.

First: CAACACTG
Second: AGGCGTGG
The “PBM E-score” value of the first is higher: 0.0167 for the first, -0.196 for the second.

Going from ATTAAGCG to AACTGAAG, the “PBM E-score” value falls from 0.108 to 0.0725.

Going from CCGGCCAA to TGCTAGCA, the “PBM E-score” value rises from -0.232 to 0.0927.

First: AGTACTGC
Second: TAAAGTCA
The “PBM E-score” value of the first is lower: -0.173 for the first, 0.0375 for the second.

Going from ATTGCTCA to CAGATACG, the “PBM E-score” value falls from 0.192 to 0.0888.

First: CTAACAGC
Second: ATCATACG
The “PBM E-score” value of the first is lower: -0.00671 for the first, 0.308 for the second.

First: ATCATACC
Second: ATCATACA
The “PBM E-score” value of the first is lower: 0.259 for the first, 0.268 for the second.

Going from CAGACAAG to AGTCTCCC, the “PBM E-score” value falls from -0.14 to -0.308.

First: CATCATAA
Second: CATCATAC
The “PBM E-score” value of the first is lower: 0.291 for the first, 0.374 for the second.
